{"source": "ChEMBL document CHEMBL3433997", "about": "“St. Jude Leishmania screening dataset” (2016)"}
{"target": "Solute carrier family 2, facilitated glucose transporter member 1 (Homo sapiens) (UniProt P11166)", "sequence (P11166 whole entry)": "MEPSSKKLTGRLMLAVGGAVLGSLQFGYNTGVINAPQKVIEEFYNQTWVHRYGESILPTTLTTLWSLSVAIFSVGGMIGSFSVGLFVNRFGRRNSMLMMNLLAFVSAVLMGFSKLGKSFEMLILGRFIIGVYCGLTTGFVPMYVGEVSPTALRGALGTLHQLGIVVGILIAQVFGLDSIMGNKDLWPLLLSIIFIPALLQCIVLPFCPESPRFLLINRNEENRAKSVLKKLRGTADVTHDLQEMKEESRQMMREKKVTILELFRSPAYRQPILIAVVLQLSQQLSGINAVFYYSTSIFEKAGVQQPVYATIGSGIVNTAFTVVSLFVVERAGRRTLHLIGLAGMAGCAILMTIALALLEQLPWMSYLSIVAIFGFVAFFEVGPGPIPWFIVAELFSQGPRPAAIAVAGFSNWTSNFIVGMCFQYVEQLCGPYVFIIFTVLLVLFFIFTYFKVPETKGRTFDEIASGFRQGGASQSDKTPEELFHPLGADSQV", "assay": "ST_JUDE_LEISH: Cytotoxicity at 2uM final concentration against transgenic Leishmania Mexicana promastigotes LmGLUT1 that are glucose transport deficient and complemented with the human glucose transporter GLUT1. Activity is measured by DNA content using SYBR green in vitro", "type": "functional", "units": {"inhibition": "%"}}
{"smiles": "COc1cc(Cc2cnc(N)nc2N)ccc1OCc1ccc(-c2ccccc2C#N)cc1", "inhibition": 0.17}
{"smiles": "CC(C)(C)c1ccc(CNC(=O)/C=C/c2ccc(CNC3CCNCC3)cc2)cc1", "inhibition": -1.23}
{"smiles": "CCCCCCCCNc1c2ccc(Cl)cc2nc2ccc(OC)cc12", "inhibition": 7.33}
{"smiles": "CCC(C)(C)NC(=O)C(c1cccc(OC)c1)N(C(=O)CNC(=O)c1cccs1)c1ccc2c(c1)OCCO2", "note": "(stereo not given)", "inhibition": 6.74}
{"smiles": "CN1CCN(C(C(=O)NCc2cc(Cl)cc(Cl)c2)c2ccc(Nc3cccc(C(F)(F)F)c3)cc2)CC1", "note": "(stereo not given)", "inhibition": 1}
{"smiles": "CCC/C=C/c1c(CNCCCNc2cc(=O)c3ccccc3[nH]2)sc(CC)c1Br", "inhibition": 0.5}
{"smiles": "CCCCC(NCC)c1ccc(OCCOc2ccc(C(CCCC)NCC)cc2)cc1", "note": "(stereo not given)", "inhibition": 81.2}
{"smiles": "N#Cc1cccc(NC(=O)Nc2ccc3c(c2)CCN(C2CCC2)CC3)c1", "inhibition": 5.45}
{"smiles": "O=C(Nc1ccc2oc(-c3ccc(Cl)cc3Cl)nc2c1)c1ccc([N+](=O)[O-])o1", "inhibition": 88.9}
{"smiles": "COc1ccc(C2SCC(=O)N2CCc2ccc(OC)c(OC)c2)cc1", "note": "(stereo not given)", "inhibition": 2.35}
{"smiles": "CCOc1ccccc1CON1C(N)=NC(N)=NC1(C)C", "inhibition": 4.48}
{"smiles": "CC(C)NC(=N)NN=Cc1ccc(Cl)c(Cl)c1", "inhibition": 5.7}
{"smiles": "Cc1ccc(C(C)C)c(Oc2ccc3nc(N)nc(N)c3c2)c1", "inhibition": 13.2}
{"smiles": "COc1ccc(CN2CCCC(Nc3ccc(F)c(F)c3)C2)c(O)c1", "note": "(stereo not given)", "inhibition": 2.58}
{"smiles": "COc1ccc(CNCCc2cccs2)cc1-c1ccc(OC)c(S(=O)(=O)NCCN2CCCC2)c1", "inhibition": 3.2}
{"smiles": "COc1cc(F)c2nccc([C@@H](O)CN3CCC(NC(=O)OCc4ccccc4)C(F)C3)c2c1", "note": "(stereo not given in full)", "inhibition": 11.6}
{"smiles": "C=C[C@]1(C)C[C@@H](OC(=O)c2cncn(COC)c2=O)[C@]2(C)[C@H](C)CC[C@]3(CCC(=O)[C@H]32)[C@@H](C)[C@@H]1O", "inhibition": -0.03}
{"smiles": "COc1cc(Cc2c(C)nc3nc(N)nc(N)c3c2C)c(Br)c(OC)c1OC", "inhibition": 5.54}
{"smiles": "O=C1OC2(CN1CC1CCN(Cc3ccc(O)c(Cl)c3)CC1)c1ccccc1-c1ccccc12", "inhibition": 8.04}
{"smiles": "Nc1ccc(-c2cnc3[nH]cc(-c4ccc(C(=O)O)cc4)c3c2)cn1", "inhibition": -0.33}
{"smiles": "O=C(/C=C/c1ccc(F)cc1)NC1CCC(CCN2CCc3ccc(-n4cccn4)cc3CC2)CC1", "note": "(stereo not given)", "inhibition": 11.7}
{"smiles": "CC(=O)c1c(Cc2ccccc2Cl)c[nH]c1C", "inhibition": 4.46}
{"smiles": "CCSc1nc2sc3c(c2c(=O)n1-c1ccccc1)CCN(C)C3", "inhibition": 0.1}
{"smiles": "CC(Oc1ccc(Cl)cc1)C(=O)Nc1cc(C(F)(F)F)ccc1-n1cncn1", "note": "(stereo not given)", "inhibition": 2.69}
{"smiles": "COc1ccc(-c2ncnc(C(F)(F)F)c2-c2ccc(Cl)cc2)c(O)c1", "inhibition": 3.19}
{"target": "Hexose transporter 1 (Plasmodium falciparum) (UniProt O97467)", "assay": "ST_JUDE_LEISH: Cytotoxicity at 2uM final concentration against transgenic Leishmania Mexicana promastigotes LmPfHT that are glucose transport deficient and complemented with the Plasmodium falciparum hexose transporter. Activity is measured by DNA content using SYBR green in vitro", "type": "functional", "units": {"inhibition": "%"}}
{"smiles": "Cc1ccc(NC(=O)Nc2ccccc2)cc1-c1ccc(C(=O)Nc2ccncc2)cc1", "inhibition": 7.89}
{"smiles": "CCCn1c(Sc2ccc(C#N)c([N+](=O)[O-])c2)nnc1-c1ccc(N(C)C)cc1", "inhibition": 4.8}
{"smiles": "COc1ccccc1Cc1nc2ccccc2nc1SCC(=O)Nc1cccc(C(F)(F)F)c1", "inhibition": 3.21}
{"smiles": "CCCCNC(=O)[C@@H](NC(=O)c1ccc(O)c(-c2ccc(Cl)c(Cl)c2)c1)C(C)C", "inhibition": 4.37}
{"smiles": "CCCNCc1ccc(-c2ccc(CN(CCOC)C(=O)CCCOCc3ccccc3)cc2)nc1", "inhibition": 1.41}
{"smiles": "CC(C)COc1ccc(Cl)cc1Cc1ccc(-c2nc3ccc(C(F)(F)F)cc3[nH]2)o1", "inhibition": 0.46}
{"smiles": "CC1(CCc2ccccc2)N=C(N)N=C(N)C1c1ccc(Cl)c(Cl)c1", "note": "(stereo not given)", "inhibition": 9.47}
{"smiles": "O=C(NC(Nc1ccc([N+](=O)[O-])cc1)C(Cl)(Cl)Cl)c1ccc(Cl)cc1", "note": "(stereo not given)", "inhibition": -3.03}
{"smiles": "N#Cc1ccc(N[C@@H](CC2CCCCC2)C(=O)Nc2ccc(-c3ccccc3)cc2)c2ccccc12", "inhibition": 3.08}
{"smiles": "CN(Cc1cccc(O)c1)C1CCN(c2cc(NC(=O)c3cccc(F)c3)ccn2)CC1", "inhibition": 1.18}
{"smiles": "CC(C)c1ccc(NC(=O)c2ccc(C(=O)NC3CCN(Cc4ccccc4)CC3)cc2)cc1", "inhibition": 2.91}
{"smiles": "O=C(Nc1ccccc1)Nc1cccc(-c2nn3c(OCCN4CCCC4)cccc3c2-c2ccncc2)c1", "inhibition": 6.38}
{"smiles": "Cc1onc(-c2ccccc2)c1-c1nc(NCCC(c2ccccc2)c2ccccc2)no1", "inhibition": 9.89}
{"smiles": "O=C(CN1CCC(NCc2cnc(-c3ccc(Cl)cc3)[nH]2)CC1)N1CCc2ccccc21", "inhibition": 0.65}
{"smiles": "O=C(Nc1ccccc1)Nc1cccc(-c2nn3c(OCC4CCCCN4)cccc3c2-c2ccncc2)c1", "note": "(stereo not given)", "inhibition": 1.67}
{"smiles": "COc1cc(Cc2cnc(N)nc2N)ccc1OCc1ccc(-c2ccccc2C#N)cc1", "inhibition": 0.47}
{"smiles": "CC(C)(C)c1ccc(CNC(=O)/C=C/c2ccc(CNC3CCNCC3)cc2)cc1", "inhibition": -1.07}
{"smiles": "CCCCCCCCNc1c2ccc(Cl)cc2nc2ccc(OC)cc12", "inhibition": 7.51}
{"smiles": "CCC(C)(C)NC(=O)C(c1cccc(OC)c1)N(C(=O)CNC(=O)c1cccs1)c1ccc2c(c1)OCCO2", "note": "(stereo not given)", "inhibition": 6.4}
{"smiles": "CN1CCN(C(C(=O)NCc2cc(Cl)cc(Cl)c2)c2ccc(Nc3cccc(C(F)(F)F)c3)cc2)CC1", "note": "(stereo not given)", "inhibition": -2.61}
{"smiles": "CCC/C=C/c1c(CNCCCNc2cc(=O)c3ccccc3[nH]2)sc(CC)c1Br", "inhibition": 1.29}
{"smiles": "CCCCC(NCC)c1ccc(OCCOc2ccc(C(CCCC)NCC)cc2)cc1", "note": "(stereo not given)", "inhibition": 41.5}
{"smiles": "N#Cc1cccc(NC(=O)Nc2ccc3c(c2)CCN(C2CCC2)CC3)c1", "inhibition": 4.43}
{"smiles": "O=C(Nc1ccc2oc(-c3ccc(Cl)cc3Cl)nc2c1)c1ccc([N+](=O)[O-])o1", "inhibition": 54.3}
{"smiles": "COc1ccc(C2SCC(=O)N2CCc2ccc(OC)c(OC)c2)cc1", "note": "(stereo not given)", "inhibition": 1.37}
{"smiles": "CCOc1ccccc1CON1C(N)=NC(N)=NC1(C)C", "inhibition": 3.69}
{"smiles": "CC(C)NC(=N)NN=Cc1ccc(Cl)c(Cl)c1", "inhibition": 2.99}
{"smiles": "Cc1ccc(C(C)C)c(Oc2ccc3nc(N)nc(N)c3c2)c1", "inhibition": 8.97}
{"smiles": "COc1ccc(CN2CCCC(Nc3ccc(F)c(F)c3)C2)c(O)c1", "note": "(stereo not given)", "inhibition": 1.39}
{"smiles": "COc1ccc(CNCCc2cccs2)cc1-c1ccc(OC)c(S(=O)(=O)NCCN2CCCC2)c1", "inhibition": 1.85}
{"smiles": "COc1cc(F)c2nccc([C@@H](O)CN3CCC(NC(=O)OCc4ccccc4)C(F)C3)c2c1", "note": "(stereo not given in full)", "inhibition": 16.3}
{"smiles": "C=C[C@]1(C)C[C@@H](OC(=O)c2cncn(COC)c2=O)[C@]2(C)[C@H](C)CC[C@]3(CCC(=O)[C@H]32)[C@@H](C)[C@@H]1O", "inhibition": -0.92}
{"smiles": "COc1cc(Cc2c(C)nc3nc(N)nc(N)c3c2C)c(Br)c(OC)c1OC", "inhibition": 8.22}
{"smiles": "O=C1OC2(CN1CC1CCN(Cc3ccc(O)c(Cl)c3)CC1)c1ccccc1-c1ccccc12", "inhibition": 6.3}
{"smiles": "Nc1ccc(-c2cnc3[nH]cc(-c4ccc(C(=O)O)cc4)c3c2)cn1", "inhibition": 0.34}
{"smiles": "O=C(/C=C/c1ccc(F)cc1)NC1CCC(CCN2CCc3ccc(-n4cccn4)cc3CC2)CC1", "note": "(stereo not given)", "inhibition": 12.9}
{"smiles": "CC(=O)c1c(Cc2ccccc2Cl)c[nH]c1C", "inhibition": 3.16}
{"smiles": "CCSc1nc2sc3c(c2c(=O)n1-c1ccccc1)CCN(C)C3", "inhibition": 0.76}
{"smiles": "CC(Oc1ccc(Cl)cc1)C(=O)Nc1cc(C(F)(F)F)ccc1-n1cncn1", "note": "(stereo not given)", "inhibition": 3.5}
{"smiles": "COc1ccc(-c2ncnc(C(F)(F)F)c2-c2ccc(Cl)cc2)c(O)c1", "inhibition": 3.07}
